For 30 compounds, Potency, outcome and activity change, negative = inhibition results are on record in PubChem BioAssay (NCATS).

“And” between values parts separate entries of the source, which are not always exact repeats. Equal entries are not always repeated. A number with no mark means an inactive call. Inconclusive results are not listed. Entries that show only a call come without a potency. The source made the active and inactive calls. Unless noted, calls follow the shape of the dose curve; as a rule, active = well fitted curve in either direction with a large enough effect (not every such curve was filed as active); inconclusive = small, poorly fitted or top-dose-only effect, or another doubt; inactive = flat fitted curve, though single readings scatter.

In the first assay the target is Glucocorticoid receptor (Homo sapiens) (UniProt P04150). The assay is described as follows: GR-EFC Redistribution (AID 451; calls by dose curve; also: potency is read from the fitted curve at half-maximal effect). To be noted: CHO-K1 GR-EFC translocation, beta-gal luminescence, 2 h. The essentials: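 Translocation of GR-ED fusion to nuclear EA restores b-gal, read by luminescence after 1 h room-temperature detection. Engineered CHO-K1 biosensor cells, 1,000/well, exposed 2 h at 37 C to titrations up to 46 uM final.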
Sequence of Glucocorticoid receptor (Homo sapiens) (P04150 whole entry, looked up, the tested form may be a part): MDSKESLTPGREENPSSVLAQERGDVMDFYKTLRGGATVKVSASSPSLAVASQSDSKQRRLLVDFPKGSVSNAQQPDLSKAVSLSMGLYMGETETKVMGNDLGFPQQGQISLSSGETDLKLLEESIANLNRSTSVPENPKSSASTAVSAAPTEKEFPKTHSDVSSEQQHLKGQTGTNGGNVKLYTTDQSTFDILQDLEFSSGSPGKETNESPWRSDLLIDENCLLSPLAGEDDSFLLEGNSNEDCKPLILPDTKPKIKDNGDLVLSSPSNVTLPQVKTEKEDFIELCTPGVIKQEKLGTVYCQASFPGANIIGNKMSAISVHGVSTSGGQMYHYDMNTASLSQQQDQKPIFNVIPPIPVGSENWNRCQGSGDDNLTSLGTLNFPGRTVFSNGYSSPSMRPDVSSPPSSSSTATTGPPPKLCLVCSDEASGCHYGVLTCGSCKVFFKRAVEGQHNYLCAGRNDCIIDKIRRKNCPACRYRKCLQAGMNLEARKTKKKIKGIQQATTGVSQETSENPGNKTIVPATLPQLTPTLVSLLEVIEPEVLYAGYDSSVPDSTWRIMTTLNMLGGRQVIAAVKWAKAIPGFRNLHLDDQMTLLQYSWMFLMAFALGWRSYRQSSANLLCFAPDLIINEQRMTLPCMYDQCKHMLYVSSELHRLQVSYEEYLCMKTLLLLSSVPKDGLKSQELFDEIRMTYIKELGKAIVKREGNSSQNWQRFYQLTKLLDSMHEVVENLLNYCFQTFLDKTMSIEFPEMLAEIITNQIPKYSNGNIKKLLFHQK
Regarding `Cn1ccnc1`, the Potency was more than 46 µM.

As to `Cn1c(=O)c2[nH]c(-c3ccc(S(=O)(=O)O)cc3)nc2n(C)c1=O`, the Potency was more than 46 µM.

As to `C#CCn1c(=O)c2c(ncn2C)n(C)c1=O`, the Potency was more than 46 µM.

Regarding `N=C(N)c1ccc(OCCCCCOc2ccc(C(=N)N)cc2)cc1` (tested in a mixture with another compound), the Potency was more than 46 µM.

On to `CC(=O)N[C@@H](Cc1c[nH]c2ccccc12)C(=O)OCc1cc(C(F)(F)F)cc(C(F)(F)F)c1`, for which the Potency is more than 46 µM.

For the compound `C[C@H](O)C(=O)C1=Nc2c(nc(N)[nH]c2=O)NC1`, the Potency was more than 46 µM.

Take `O=C(N[C@@H](Cc1ccccc1)C(=O)CCl)OCc1ccccc1`: the Potency was more than 46 µM.

Turning to `COc1ccc(-c2ccc(N)[n+](CCCC(=O)O)n2)cc1`, the Potency was > 46 µM and > 20.6 µM.

For the compound `c1ccc(CN2CCC3(CCCc4ccccc43)CC2)cc1`, the Potency was more than 46 µM.

For the compound `CC(C)(CO)Cc1cc(C(C)(C)C)c(O)c(C(C)(C)C)c1`, the Potency is more than 46 µM.

As for `CNC(=O)c1cc2c(cn1)[nH]c1ccccc12`, the Potency is more than 46 µM.

In the case of `NCCCCN=C(N)N`, the Potency was more than 46 µM.

For `C[N+](C)(C)CC=O`, the Potency is more than 46 µM.

Regarding `Nc1nc2[nH]c(=O)cnc2c(=O)[nH]1`, the Potency is more than 46 µM.

On to `Oc1ccc(Cn2cc[nH]c2=S)cc1`, for which the Potency was more than 46 µM.

A further assay deals with Mitogen-activated protein kinase 10 (Mus musculus) (UniProt Q61831). Nature of the assay: JNK3 AlphaScreen Assay (AID 530).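 Also: kinase came from lysate of stimulated human HepG2 cells; signal reports phosphorylation of biotinylated GST-cJun 1-79 at Ser73 with 10 µM ATP.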 To be noted: JNK3 lysate, c-Jun phosphorylation; series mostly up to 57.1 µM. The essentials:
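Compound titrations were preincubated 15 minutes at room temperature with substrate, antibody and pre-activated JNK3-containing HepG2 lysate. Reactions were started with 10 uM ATP and stopped with EDTA-containing bead buffer for AlphaScreen detection.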
For the compound `O=c1cc(-c2ccccc2)[nH]c2nc(Cl)ccc12`, the compound was classed as inactive.

On to `CCCCCCN(CCCCCC)C(=O)Cc1c(-c2ccc(F)cc2)[nH]c2ccccc12`, for which the call was inactive.

For the compound `CC[N+](CC)(CC)CC(=O)Nc1c(C)cccc1C`, the compound was called inactive.

Take `N#Cc1cc2nc(O)c(O)nc2cc1[N+](=O)[O-]`: the call was inactive.

`Nn1nnc2ccccc21`: the outcome was inactive.

On to `O=C1Cc2c([nH]c3ccc(Br)cc23)-c2ccccc2N1`, for which the compound was classed as inactive.

Regarding `O=C(O)/C(=C/c1c(C(=O)O)[nH]c2cc(Cl)cc(Cl)c12)c1ccccc1`, the compound was called inactive.

Turning to `N#CC(C#N)=C(N)/C(C#N)=C/c1ccc(O)cc1`, the call was inactive.

Take `O=C(O)Cc1ccc(O)c(O)c1`: the call was inactive.

For `O=c1[nH]c(=S)[nH]c(-c2ccccc2)c1Cc1c(O)ccc2ccccc12`, the activity change, negative = inhibition was 0.827% [at 11.4 µM].

Take `CC(N)=O`: the compound was classed as inactive.

Regarding `CCSC(=N)N`, the compound was classed as inactive.

As to `CCN(CC)CCOC(=O)c1cc(Cl)c(N)cc1OC`, the compound was called inactive.

Take `O=c1[nH]c2ccccc2c2ccccc12`: the call was inactive.

`NS(=O)(=O)c1cccc2c1c([N+](=O)[O-])cc1nc(O)c(O)nc12`: the call was inactive.

Take `Cn1ccnc1`: the result was inactive.

Consider `Cn1c(=O)c2[nH]c(-c3ccc(S(=O)(=O)O)cc3)nc2n(C)c1=O`, for which the call was inactive.

Take `C#CCn1c(=O)c2c(ncn2C)n(C)c1=O`: the outcome was inactive.

For the compound `N=C(N)c1ccc(OCCCCCOc2ccc(C(=N)N)cc2)cc1` (tested in a mixture with another compound), the result was inactive.

Regarding `CC(=O)N[C@@H](Cc1c[nH]c2ccccc12)C(=O)OCc1cc(C(F)(F)F)cc(C(F)(F)F)c1`, the outcome was inactive.

With `C[C@H](O)C(=O)C1=Nc2c(nc(N)[nH]c2=O)NC1`, the compound was called inactive.

Regarding `O=C(N[C@@H](Cc1ccccc1)C(=O)CCl)OCc1ccccc1`, the compound was classed as inactive.

Regarding `COc1ccc(-c2ccc(N)[n+](CCCC(=O)O)n2)cc1`, the outcome was inactive.

For `c1ccc(CN2CCC3(CCCc4ccccc43)CC2)cc1`, the call was inactive.

Take `CC(C)(CO)Cc1cc(C(C)(C)C)c(O)c(C(C)(C)C)c1`: the compound was called inactive.

In the case of `CNC(=O)c1cc2c(cn1)[nH]c1ccccc12`, the result was inactive.

Turning to `NCCCCN=C(N)N`, the compound was called inactive.

As to `C[N+](C)(C)CC=O`, the compound was called inactive.

For `Nc1nc2[nH]c(=O)cnc2c(=O)[nH]1`, the result was inactive.

`Oc1ccc(Cn2cc[nH]c2=S)cc1`: the outcome was inactive.
